From the supplement of paper PMC13380429

Assays:
[1] = tested on: Vero E6 infected with SARS-CoV-2; test: morphology score (similarity to uninfected cells); higher = more like uninfected cells; conditions: 24 h
[2] = tested on: Vero E6 infected with SARS-CoV-2; test: SARS-CoV-2 infection rate relative to infected DMSO; higher = more infection, active = 60 or less; conditions: 24 h

SMILES | morphology score [1] | SARS-CoV-2 infection rate [2]
NS(=O)(=O)C#Cc1ccccc1 [pifithrin-mu] (0.833333 µM) | 0.168 | 92% (inactive)
CC(C)[C@@H](C)/C=C/[C@@H](C)[C@H]1CC[C@H]2/C(=C/C=C3\C[C@@H](O)CC[C@@H]3C)CCC[C@]12C [dihydrotachysterol] (10 µM) | 0.121 | 106% (inactive)
C=CCNc1c(O)cc2c(O)c1C[C@@H](C)C[C@H](OC)[C@H](O)[C@@H](C)/C=C(\C)[C@H](OC(N)=O)[C@@H](OC)/C=C\C=C(/C)C(=O)N2 [retaspimycin] (10 µM) | -0.0349 | 108% (inactive)
C#Cc1cccc(Nc2ncnc3cc(OCCOC)c(OCCO)cc23)c1 (10 µM) | -0.0889 | 116% (inactive)
CN1CCN(c2ccc(Nc3ncc4cc(C#N)c(=O)n(C5CCCC5)c4n3)cc2)CC1 (0.833333 µM) | 0.153 | 104% (inactive)
CCOc1ccc(NC(=S)N2CCC(C(O)(c3ccccc3)c3ccccc3)CC2)cc1 (10 µM) | 0.267 | 86.5% (inactive)
CC(CCc1ccccc1)NC(C)C(O)c1ccc(O)cc1 (stereo not drawn) [buphenine] (10 µM) | -0.137 | 114% (inactive)
CC(NCCC(c1ccccc1)c1ccccc1)c1ccccc1 (stereo not drawn) [fendiline] (10 µM) | 0.771 | 44% (active)
COc1cc2c(cc1O)CC[C@@H]1[C@@H]2CC[C@]2(C)[C@@H](O)CC[C@@H]12 [2-methoxyestradiol] (0.833333 µM) | 0.00558 | 102% (inactive)
C[S+]([O-])CCCCN=C=S (stereo not drawn) [sulforaphane] (10 µM) | 0.924 | 6.5% (active)
COc1cc2c(c(OC)c1OC)-c1c(cc3c(c1OC)OCO3)CC(C)C(C)C2 (stereo not drawn) [schisandrin-B] (10 µM) | 0.244 | 99.5% (inactive)
CCN(CC)CCOc1ccc(Cc2ccccc2)cc1 (10 µM) | 0.39 | 71% (inactive)
NCCC(Oc1ccc(C(F)(F)F)cc1)c1ccccc1 (stereo not drawn) [norfluoxetine] (10 µM) | 0.568 | 59% (active)
Cc1cccc(C(=O)O)c1O [hydroxytoluic-acid] (10 µM) | -0.137 | 106% (inactive)
Cc1nc(-c2cccnc2)sc1C(=O)Nc1ccccc1-c1cn2c(CN3CCOCC3)csc2n1 (10 µM) | 0.215 | 98% (inactive)
Clc1ccc(C(c2ccccc2Cl)C(Cl)Cl)cc1 (stereo not drawn) [mitotane] (10 µM) | -0.173 | 112% (inactive)
COc1ccc2cc([C@H](C)C(=O)O)ccc2c1 [naproxen] (10 µM) | -0.0223 | 106% (inactive)
c1ccc(C(NCc2cccnc2)(c2ccccc2)c2ccccc2)cc1 (10 µM) | -0.069 | 104% (inactive)
COc1ccc(NC(=O)c2ccc(-c3ccc(-c4noc(C)n4)cc3C)cc2)cc1N1CCN(C)CC1 (0.833333 µM) | 0.0674 | 102% (inactive)
CCCCN1CCC(CCC(=O)c2cc(Cl)c(N)cc2OC)CC1 (10 µM) | 0.237 | 95% (inactive)

SMILES | morphology score [1] | SARS-CoV-2 infection rate [2]
Cc1ccc(/C=C2\CNC/C(=C\c3ccc(C)cc3)C2=O)cc1 (0.833333 µM) | 0.168 | 93% (inactive)
CC1(C)CCC(C)(C)c2cc(C3(c4ccc(C(=O)O)cc4)OCCO3)ccc21 (10 µM) | -0.00895 | 110% (inactive)
O=C(C=Cc1ccccc1)NC(NC(=S)Nc1ccc(Cl)cc1)C(Cl)(Cl)Cl (stereo not drawn) (10 µM) | -0.143 | 106% (inactive)
CCC(=O)O[C@@H]1CC(=O)O[C@H](C)C/C=C/C=C/[C@H](O)[C@H](C)C[C@H](CC=O)[C@H](O[C@@H]2O[C@H](C)[C@@H](O[C@H]3C[C@@](C)(O)[C@@H](OC(=O)CC)[C@H](C)O3)[C@H](N(C)C)[C@H]2O)[C@H]1OC [midecamycin] (10 µM) | 0.2 | 102% (inactive)
O=C(O)c1ccccc1Nc1cc(Cl)ccc1C(=O)O [lobenzarit] (10 µM) | 0.04 | 113% (inactive)
Cc1c(N(C)CS(=O)(=O)O)c(=O)n(-c2ccccc2)n1C [metamizole] (10 µM) | 0.141 | 93.5% (inactive)
Nc1ccc2ncnc(NCCc3ccc(Oc4ccccc4)cc3)c2c1 (10 µM) | -0.17 | 102% (inactive)
CCc1cc2c(cc1CC)CC(NC[C@H](O)c1ccc(O)c3[nH]c(=O)ccc13)C2 [indacaterol] (10 µM) | 0.0532 | 114% (inactive)
CC(C)(O)CC[C@@H](O)[C@](C)(O)[C@H]1CC[C@@]2(O)C3=CC(=O)[C@@H]4C[C@@H](O)[C@@H](O)C[C@]4(C)[C@H]3CC[C@]12C [20-hydroxyecdysone] (10 µM) | 0.0401 | 108% (inactive)
O=C(c1ccc(OCCN2CCCCC2)cc1)c1c(-c2ccc(O)cc2)sc2cc(O)ccc12 [raloxifene] (0.833333 µM) | 0.0812 | 101% (inactive)
NC1CCN(c2c(F)cc3c(=O)c(C(=O)O)cn(C4CC4)c3c2Cl)C1 (stereo not drawn) [clinafloxacin] (10 µM) | 0.187 | 112% (inactive)
Cc1ccc(C(=O)c2ccc(CC(=O)O)n2C)cc1 [tolmetin] (10 µM) | 0.0813 | 106% (inactive)
Cc1ccccc1-c1cc(N2CCN(C)CC2)ncc1N(C)C(=O)C(C)(C)c1cc(C(F)(F)F)cc(C(F)(F)F)c1 [netupitant] (10 µM) | 0.112 | 94% (inactive)
COC(=O)C1=C(C)NC(C)=C(C(=O)OC(C)C)[C@@H]1c1cccc2nonc12 [isradipine] (10 µM) | -0.0665 | 104% (inactive)
CC(=O)NC[C@H]1CN(c2ccc(N3CCOCC3)c(F)c2)C(=O)O1 [linezolid] (10 µM) | 0.0235 | 112% (inactive)
Cc1ccc([N+](=O)[O-])cc1O [2-methyl-5-nitrophenol] (10 µM) | 0.0626 | 98.5% (inactive)
C#C[C@]1(OC(C)=O)CC[C@H]2[C@@H]3CCC4=C[C@@H](OC(C)=O)CC[C@@H]4[C@H]3CC[C@@]21C [ethynodiol-diacetate] (10 µM) | -0.0396 | 113% (inactive)
CC#CCn1c(N2CCC[C@@H](N)C2)nc2c1c(=O)n(Cc1nc(C)c3ccccc3n1)c(=O)n2C [linagliptin] (10 µM) | -0.0102 | 110% (inactive)
COCC(=O)O[C@]1(CCN(C)CCCc2nc3ccccc3[nH]2)CCc2cc(F)ccc2[C@@H]1C(C)C [mibefradil] (10 µM) | 0.79 | 17.5% (active)
CN1C(CCl)Nc2cc(Cl)c(S(N)(=O)=O)cc2S1(=O)=O (stereo not drawn) [methyclothiazide] (10 µM) | 0.0153 | 104% (inactive)

SMILES | morphology score [1] | SARS-CoV-2 infection rate [2]
CCOc1ccc(-c2nc(-c3cccc4c3CCC4NCCO)no2)cc1OCC (stereo not drawn) (10 µM) | 0.847 | 12% (active)
CCCC(C(=O)OCCN(CC)CC)(c1ccccc1)c1ccccc1 [proadifen] (10 µM) | 0.323 | 89.5% (inactive)
Fc1ccc2nc(CCC#Cc3ccccn3)cn2c1 [dipraglurant] (10 µM) | 0.0385 | 103% (inactive)
Oc1cc(O)c2cc(O)c(-c3cc(O)c(O)c(O)c3)[o+]c2c1 [delphinidin] (10 µM) | 0.115 | 98.5% (inactive)
COc1ccc(-c2ccc3c(N4CCOCC4)nc(N4C[C@@H](C)O[C@@H](C)C4)nc3n2)cc1CO (0.833333 µM) | 0.12 | 110% (inactive)
c1cc(-c2cnn3cc(-c4ccc(OCCN5CCCCC5)cc4)cnc23)ccn1 [dorsomorphin] (0.833333 µM) | 0.321 | 96.5% (inactive)
c1cc(Nc2cc(C3CC3)n[nH]2)nc(Nc2ccc3[nH]cnc3c2)n1 (0.833333 µM) | -0.282 | 110% (inactive)
CCC(O)(CC(N)=O)c1ccccc1 (stereo not drawn) [3-hydroxy-3-phenylpentanamide] (10 µM) | 0.0251 | 112% (inactive)
C[C@H]1C[C@@H]2[C@H]([C@@H](O)C[C@@]3(C)[C@H]2CC[C@]3(O)C(=O)COC(=O)CCC(=O)O)[C@@]2(C)C=CC(=O)C=C12 [methylprednisolone-sodium-succinate] (10 µM) | -0.0168 | 102% (inactive)
CC(C)(C)CCN1C[C@@H]2[C@@H](CNC(=O)c3cc(Cl)cc(Cl)c3)[C@@H]2C1 (10 µM) | 0.324 | 86% (inactive)
C[N+](C)(C)CCOC(=O)CCC(=O)OCC[N+](C)(C)C [succinylcholine-chloride] (10 µM) | -0.0136 | 110% (inactive)
CCCC(=O)O[C@]1(C(=O)CO)CC[C@H]2[C@@H]3CCC4=CC(=O)CC[C@]4(C)[C@H]3[C@@H](O)C[C@@]21C [hydrocortisone-butyrate] (10 µM) | -0.0651 | 102% (inactive)
CC(C)(C)C(=O)OCOC(=O)[C@@H]1N2C(=O)C[C@H]2S(=O)(=O)C1(C)C [sulbactam-pivoxil] (10 µM) | 0.184 | 89% (inactive)
NCCCNCCCCNCCCN [spermine] (10 µM) | 0.0211 | 107% (inactive)
CC1=C(/C=C/C(C)=C/C=C/C(C)=C/CO)C(C)(C)CCC1 [retinol] (10 µM) | -0.0178 | 110% (inactive)
NCC(CC(=O)O)c1ccccc1 (stereo not drawn) [fenigam] (10 µM) | 0.256 | 89% (inactive)
N#Cc1ccnc(N2C(=O)CC[C@H]2C(=O)N(c2cncc(F)c2)[C@H](C(=O)NC2CC(F)(F)C2)c2ccccc2Cl)c1 [ivosidenib] (10 µM) | 0.219 | 91.5% (inactive)
Cc1c(C)c2c(c(C)c1O)CCC(C)(COc1ccc(CC3SC(=O)NC3=O)cc1)O2 (stereo not drawn) [troglitazone] (10 µM) | 0.342 | 89% (inactive)
Cc1ccc(/C(=C\CN2CCCC2)c2cccc(/C=C/C(=O)O)n2)cc1 [acrivastine] (10 µM) | -0.036 | 104% (inactive)
